Our source for the Potency and activity change, negative = inhibition values is PubChem BioAssay AID2158 (National Center for Advancing Translational Sciences (NCATS), 2009).

Records with an inconclusive call do not appear. Values without a mark were called inactive. The source made the active and inactive calls. The call rests on the fitted dose curve; in most records, active means well fitted inhibition curve with a large enough effect; inconclusive means small, poorly fitted or top-dose-only effect; inactive means no such curve, though single readings can be large or run the other way.
Potency means the concentration at half of the fitted maximal effect.

Sequence of Cruzipain (Trypanosoma cruzi) (P25779 123-467 limits assumed): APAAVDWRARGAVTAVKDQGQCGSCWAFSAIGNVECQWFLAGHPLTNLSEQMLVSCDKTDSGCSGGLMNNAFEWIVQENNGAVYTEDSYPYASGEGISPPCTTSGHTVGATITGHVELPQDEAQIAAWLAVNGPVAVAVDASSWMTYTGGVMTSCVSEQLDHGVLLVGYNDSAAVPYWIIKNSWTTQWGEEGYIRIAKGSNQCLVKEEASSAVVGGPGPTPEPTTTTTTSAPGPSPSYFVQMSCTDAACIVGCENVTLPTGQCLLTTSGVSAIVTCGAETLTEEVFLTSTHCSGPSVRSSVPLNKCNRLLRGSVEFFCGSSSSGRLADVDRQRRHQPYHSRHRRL

The target of this experiment is Cruzipain (Trypanosoma cruzi) (UniProt P25779). Kind of experiment: Confirmation qHTS Assay for Inhibitors of Cruzain. Further: nearly all actives have a fitted effect of over 40% in size.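 On activity change, negative = inhibition: plate controls were uninhibited enzyme control for no effect and buffer wells lacking enzyme for full effect.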 The settings on record: purified cruzain, Z-FR-AMC fluorescence, 0.01% Triton. On the procedure:
Cruzain is a cysteine protease from the tropical parasite Trypanosoma cruzi. This assay protocol is a follow-up and confirmation of related AID 1478 (qHTS Assay for Promiscuous and Specific Inhibitors of Cruzain -- with detergent). Cruzain was assayed by the use of fluorogenic coumarin-based substrate Z-FR-AMC: proteolytic cleavage releases AMC, whose fluorescence is measured at 360 nm excitation and 450 nm emission. Purified cruzain was supplied by the labs of Prof. James McKerrow and Brian Shoichet, UC San Francisco. This assay had 0.01% Triton X-100 concentration. See following references for additional details: Jadhav A, et al. J Med Chem. 2010 Jan 14;53(1):37-51. Mott BT, et al. J Med Chem. 2010 Jan 14;53(1):52-60. Assay Provider: Shoichet, Brian; University of California, San Fancisco Screening Center PI: Austin, C.P. Screening Center: NIH Chemical Genomics Center [NCGC]
Buffer: 100 mM Sodium Acetate, pH 5.5, 5 mM DTT, Triton X-100 concentration: 0.01%. Reagents/Controls: Buffer in columns 3 and 4 as negative control (no enzyme). Substrate solution: 2 uM final concentration of Z-FR-AMC (catalog number I-1160, Bachem) dispensed throughout the plate. Enzyme: 1.5 nM Cruzain final concentration in columns 1, 2, 5-48. Column 1 is neutral (100% activity). Column 2 contained titration of covalent inhibitor K11777, starting concentration 1 mM, then 1:2 dilution in duplicate). Assay Steps: Three uL of enzyme or buffer were dispensed to 1536-well Greiner black solid bottom plates. Compounds and controls (23 nL) were transferred via Kalypsys PinTool. The plates were incubated for 15 min at room temperature, and then 1 uL of substrate solution was added to start the reaction. The plates were immediately transferred to and read 4 times every 30 seconds for 2 min on ViewLux High-throughput CCD imager (Perkin-Elmer) using 360 nm excitation and 450 nm emission fluorescence protocol. The fluorescence intensity difference between the third and the first time points (time lapse of 60 seconds) was used to compute reaction progress.
For the compound `O=C(CNC(=O)c1ccc(Cl)cc1)OC(C(=O)Nc1cc(C(F)(F)F)ccc1Cl)c1ccccc1` (stereo not given), the Potency is 10 µM (active).
For `N#Cc1nc(-c2cccs2)oc1N1CCOCC1`, the activity change, negative = inhibition is -30.8%.
On the same count and under the same terms, as for `CN(C)c1ccc(-c2nn3c(-c4cc(-c5ccccc5)n[nH]4)nnc3s2)cc1`, the figure is -5.13%.
Consider `CCc1ccc(C(=O)COC(=O)CNC(=O)C2CCCCC2)cc1`, for which the Potency is 7.08 µM (active).
On to `Cc1csc(N/N=C/c2ccc(O)c([N+](=O)[O-])c2)n1`, for which the activity change, negative = inhibition was -63.9%.
With `CCOC(=O)N1CCC(=C2c3ccc(Cl)cc3CCc3cccnc32)CC1`, the activity change, negative = inhibition is -13.4%.
On the same count and under the same terms, in the case of `COc1ccc(NS(=O)(=O)c2cc(NC(=O)/C=C/c3ccccc3OC)ccc2N2CCCCC2)cc1` it was 2.33%.
In the case of `O=C(CNC(=O)c1ccc2ccccc2c1)OC(C(=O)Nc1cc(C(F)(F)F)ccc1Cl)c1ccccc1` (stereo not given), the Potency is 4.47 µM (active).
Turning to `CCCCNC(=O)Cn1c(SCc2cccc(F)c2)nc2ccncc21`, the activity change, negative = inhibition was -27.5%.
`Cc1cc(C)cc(OCCCn2c(CCNC(=O)C3CCCCC3)nc3ccccc32)c1`: the Potency was 0.891 µM (active).
On to `O=C(N/N=C\c1ccccc1O)c1ccccc1O`, for which the activity change, negative = inhibition is -9.61%.
For `CSc1nc(N(CCO)CCO)c2sc3nc(-c4ccco4)c4c(c3c2n1)CCC4`, the Potency was 11.2 µM (active).
With `COC(=O)Cn1c(=NC(=O)c2ccc(Cl)s2)sc2cc(C)ccc21`, the activity change, negative = inhibition was -20%.
As for `CC(C)C[C@H](N)c1nnc(S(=O)(=O)Cc2cccc(F)c2)o1`, the Potency was 15.8 µM (active).
On to `Cc1ccc2[nH]c(=O)c(CN(Cc3ccccc3)Cc3nnnn3Cc3ccco3)cc2c1`, for which the activity change, negative = inhibition was -19.4%.
Still for that read-out and setting: as for `Cc1ccc(CN(Cc2cc3cc4c(cc3[nH]c2=O)OCCO4)Cc2nnnn2Cc2ccco2)cc1`, the figure is -25.4%; as for `CC(C)(C)OC(=O)Cc1nnc(-c2cc3ccccc3[nH]2)s1`, -10.9%.
On to `O=C(NCCc1nc2ccccc2[nH]1)c1cc([N+](=O)[O-])cc([N+](=O)[O-])c1`, for which the Potency was 0.794 µM (active).
On the same count and under the same terms, in the case of `O=C(NCCc1nc2ccccc2n1CCOc1ccc2ccccc2c1)C1CCCCC1` it was 3.55 µM (active).
`Cc1ccc(CN(Cc2cc3cc(C)ccc3[nH]c2=O)Cc2nnnn2Cc2ccccc2)cc1`: the activity change, negative = inhibition is -18.6%.
Still for that read-out and setting: in the case of `CN(C)CCCNS(=O)(=O)c1ccc(N2CCC(c3ccc(Cl)cc3)=N2)cc1` it was -28.4%.
On to `N#Cc1nc(N2CCCC2)nc(N2CCCC2)n1`, for which the Potency was 7.08 µM (active).
With `Cc1ccccc1Nc1nc(C#N)nc(NC2CCCC2)n1`, the Potency is 0.708 µM (active).
Still for that read-out and setting: as for `CCn1cnc2c(NCCc3cccnc3)nc(C#N)nc21`, the figure is 10 µM (active); as for `Cn1nc(-c2cccnc2)nc2c(=O)n(C)c(=O)nc1-2`, 1.12 µM (active).
`Clc1ccc(-c2nn3c(-c4cc(-c5ccccc5)n[nH]4)nnc3s2)cc1`: the activity change, negative = inhibition is -13.4%.
For the compound `NC(=O)C(OC(=O)CNC(=O)C1CCCCC1)c1ccccc1` (stereo not given), the Potency was 2.51 µM (active).
As to `O=C(CNC(=O)C1CCCC1)OC(C(=O)Nc1cc(C(F)(F)F)ccc1Cl)c1ccccc1` (stereo not given), the Potency is 7.94 µM (active).
Still for that read-out and setting: as for `O=C(COC(=O)CNC(=O)C1CCCCC1)NC1CCCC1`, the figure is 12.6 µM (active).
In the case of `O=C(Cn1cc(CNC(=O)c2ccccc2)nn1)Nc1cc(C(F)(F)F)ccc1Cl`, the activity change, negative = inhibition was 2.48%.
`Cc1ccc(C(=O)C(OC(=O)CNC(=O)COc2ccccc2C)c2ccccc2)cc1` (stereo not given): the Potency was 3.16 µM (active).
On to `CCN(c1ccccc1)c1nc(C#N)nc(N(CC)c2ccccc2)n1`, for which the Potency was 5.01 µM (active).
For the compound `CC1CCN(c2oc(-c3cccc4ccccc34)nc2C#N)CC1`, the activity change, negative = inhibition is -40.4%.
Consider `O=C(CNC(=O)c1ccc2cc[nH]c2c1)OC(C(=O)Nc1cc(C(F)(F)F)ccc1Cl)c1ccccc1` (stereo not given), for which the Potency was 12.6 µM (active).
As for `O=C(O)c1c(Sc2ccccc2)c2cc(Cl)ccc2n1Cc1ccc(Cl)cc1`, the Potency was 8.91 µM (active).
For the compound `N#Cc1nc(Nc2ccccc2)nc(NC2CCCC2)n1`, the Potency is 0.708 µM (active).
Still for that read-out and setting: as for `N#Cc1nc(Nc2cccc3ccccc23)nc(NC2CCCC2)n1`, the figure is 2.82 µM (active); as for `COc1cccc(C)c1NC(=O)C(OC(=O)CNC(=O)c1ccccc1)c1ccccc1` (stereo not given), 25.1 µM (active).
On to `Cc1ccccc1OCC(=O)NCC(=O)OCC(=O)c1ccc(F)cc1`, for which the activity change, negative = inhibition is -14.6%.
The same measure, in the same setting: as for `Cc1ccccc1OCC(=O)NCC(C)NC(=O)COc1ccccc1C` (stereo not given), the figure is 36.5%.
